Bioassay records (PubChem)
The sample as a whole holds a higher share of hits than the screen did.
Artemis endo inh = blocks endonuclease activity of human Artemis; Q96SD1; recombinant Artemis, quenched FAM hairpin cleavage fluorescence; inhibition, % at 10 µM; actives 0.78% (n = 30,000); AID 686954;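 active = at 10 µM dose, at least 30% inhibition, measured as corrected fluorescence normalized to stimulator and neutral control wells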
Target sequence (Q96SD1 whole entry, looked up): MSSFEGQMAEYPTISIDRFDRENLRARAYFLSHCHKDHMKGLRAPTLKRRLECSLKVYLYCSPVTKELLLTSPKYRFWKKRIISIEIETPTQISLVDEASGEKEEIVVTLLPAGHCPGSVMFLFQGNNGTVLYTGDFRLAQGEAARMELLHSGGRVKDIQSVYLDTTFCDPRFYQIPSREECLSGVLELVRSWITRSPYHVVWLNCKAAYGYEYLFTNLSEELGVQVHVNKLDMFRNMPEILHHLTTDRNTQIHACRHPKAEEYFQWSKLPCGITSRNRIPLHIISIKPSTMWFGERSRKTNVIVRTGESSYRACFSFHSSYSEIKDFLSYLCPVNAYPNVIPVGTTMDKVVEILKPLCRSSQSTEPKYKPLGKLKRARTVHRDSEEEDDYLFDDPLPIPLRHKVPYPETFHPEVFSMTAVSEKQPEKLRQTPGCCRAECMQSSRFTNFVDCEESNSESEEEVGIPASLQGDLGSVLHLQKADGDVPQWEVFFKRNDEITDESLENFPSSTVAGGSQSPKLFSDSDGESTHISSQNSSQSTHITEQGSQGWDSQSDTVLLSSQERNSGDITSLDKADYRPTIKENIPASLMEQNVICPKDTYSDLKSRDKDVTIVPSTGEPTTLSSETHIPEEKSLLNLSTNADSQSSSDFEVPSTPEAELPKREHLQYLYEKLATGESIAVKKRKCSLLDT
The depositor's hits bear a star.

SMILES | Artemis endo inh
Oc1ccc(Cl)cc1C(C#Cc1ccccc1)N1CCOCC1 (centres undefined) | 1
O=C(Nc1ccccc1)OCc1cc(-c2ccccc2Cl)on1 | 12
Cc1cc(C)n(-c2nc(NCCCO)c3c4c(sc3n2)CCCC4)n1 | 33*
COc1ccc2nc(-c3cccc(N)c3)[nH]c2c1 | 1
CCOP(=O)(c1ccccc1)C1(O)CCCCC1 (centres undefined) | -6
Cc1ccc(N(CC(=O)O)S(C)(=O)=O)cc1Cl | 0
c1ccc(N2CCN(c3nc(-c4ccccn4)nc4ccccc34)CC2)cc1 | 93*
CCOC(=O)Cc1cc(=O)n2[nH]c(C)c(-c3ccc(OC)cc3)c2n1 | 5
COc1ccc(NC(=O)c2cc(S(=O)(=O)N3CCS(=O)(=O)CC3)ccc2Cl)cc1 | -4
N#C/C(=C\c1cn[nH]c1-c1ccc(Cl)cc1)C(=O)NCc1ccccc1 | -1
Cc1cc(Cl)cc(Br)c1OCCNCC(C)O (centres undefined) | 31*
O=C(Nc1nc(-c2ccccn2)cs1)c1ncc(Cl)c(Cl)c1Cl | 23
Nn1c(SCC(=O)Nc2ccccc2)nnc1-c1cccnc1 | 8
C1CCC(c2nn3c(-c4n[nH]c5c4CCC5)nnc3s2)CC1 | 6
Cc1ccc(N(CC(=O)N/N=C/c2cccs2)S(C)(=O)=O)cc1Cl | -5
CNc1nc(-c2c[nH]c3ccccc23)cs1 | 38*
Brc1ccc(-c2cnnc(N3CCCC3)n2)cc1 | -12
COC(=O)/C=C/C(=O)Nc1cccnc1 | 35*
O=C(COC(=O)c1cc(S(=O)(=O)N2CCCCC2)ccc1N1CCOCC1)NC1CCCCC1 | -7
Cc1cc(C)c(C(=O)C2OC(=O)C(C)(C)C(=O)C2(C)C)c(C)c1 (centres undefined) | 4
CCOc1ccc(-c2n[nH]c(C)c2Oc2ccc(OC)cc2)c(O)c1 | 2
c1ccc(-c2cn3c(n2)CCC3)cc1 | -5
Cc1cc(=O)oc(C)c1C(=O)Nc1c(C)n(C)n(-c2ccccc2)c1=O | 0
O=C(COC(=O)Cn1c(C(F)(F)F)nc2ccccc21)Nc1ccc2c(c1)OCCO2 | -8
O=C(N/N=C/c1ccc(-c2ccc(S(=O)(=O)Nc3ncccn3)cc2)o1)c1cc2ccccc2cc1O | 33*
SMILES | Artemis endo inh
Oc1c(Br)cc(Br)cc1/C=N/c1nc2c(s1)CCCC2 | -2
Nc1ccc2nc(-c3ccc(N)c(Cl)c3)[nH]c2c1 | 22
CCOC(=O)n1c(=O)n(Cc2ccc(Cl)c(Cl)c2)c2ccccc21 | 10
COc1cc(NS(=O)(=O)c2cccc3nsnc23)c(C(=O)O)cc1OC | 3
C=CCSc1nc(N)c(C(=O)Nc2ccccc2C)cc1C(N)=O | -11
Cc1onc(-c2ccccc2)c1C(N)=O | 3
C=CCSC1=N/C(=C\C=C\c2ccco2)C(=O)S1 | 15
N=c1c2c3c(sc2ncn1CCCO)CCCC3 | -3
COc1ccc2cnn(-c3ccccc3C)c(=O)c2c1OC | 2
N#Cc1c(NC(=O)CSc2ccccn2)oc(-c2ccccc2)c1-c1ccccc1 | 9
CN(CC(=O)NCc1ccc2c(c1)OCO2)S(=O)(=O)c1ccc(Br)s1 | -3
Cc1noc(C)c1CSc1nc2ccccc2nc1NS(=O)(=O)c1ccc(Cl)cc1 | 33*
Cc1nc2c(c(=O)n1CCC1=CCCCC1)c1nc3ccccc3nc1n2/N=C/c1ccco1 | 41*
CCN(CC)c1ccc(-c2nn3c(-c4n[nH]c5c4CCC5)nnc3s2)cc1 | 58*
O=C(Cn1nnc2ccccc21)C1CC1 | 3
C=C(C)c1cccc(C(C)(C)NC(=O)N2CCN(CC(N)=O)CC2)c1 | -5
Cc1nc(NC(=O)c2cc3c(C)nn(-c4ccccc4)c3s2)sc1C(=O)Nc1ccccc1 | 83*
O=C1c2ccncc2C(=O)N1Cc1cccc(Cl)c1 | 4
CC(C)CC(=O)NC(NCC1CCCO1)C(Cl)(Cl)Cl (centres undefined) | -3
Cc1cc(/C=C(\C#N)C(=O)NCc2cccs2)c(C)n1-c1ccccc1F | 5
Cc1nc2ccccc2n1CC(=O)OCC(=O)NCCc1ccccc1 | 8
CCOC(=O)C1(C(=O)OCC)CC1c1ccccc1 (centres undefined) | -11
c1coc(CNc2nc(N3CCCCC3)nc3ccccc23)c1 | 6
COC(=O)c1ccccc1NC(=O)C1CCN(C(=O)c2cc(OC)c(OC)c(OC)c2)CC1 | -5
O=C(Nc1ccc2nc(-c3ccco3)c(-c3ccco3)nc2c1)NC1CC1 | 50*
SMILES | Artemis endo inh
Clc1ccc(CSc2nnc(-c3sccc3-n3cccc3)o2)cc1 | 1
Clc1cccc(Cl)c1CSc1nnc(-c2sccc2-n2cccc2)o1 | -1
CC1CN(c2nc3ccccc3nc2C(C#N)C(=O)NCc2ccc3c(c2)OCO3)CC(C)O1 (centres undefined) | 14
COc1ccc(C(=O)Nc2cc(OC)nc(OC)n2)cc1 | 14
CCOc1cc(/C=C2\N=C(SC)SC2=O)cc([N+](=O)[O-])c1OC(C)=O | 33*
O=S1(=O)C=C(SCc2cccc(Cl)c2)Nc2ccccc21 | 0
O=C1CC(c2ccco2)Cc2nc(Nc3nc(-c4ccccc4)c4ccccc4n3)ncc21 (centres undefined) | 34*
O=C(CN1C(=O)NC2(CCCCCC2)C1=O)Nc1ccc(S(=O)(=O)N2CCOCC2)cc1 | -9
COc1cc(C)c(Cl)cc1S(=O)(=O)NCC1CCCO1 (centres undefined) | -1
COc1ccc(N2CCN(CC(O)COc3ccc4c(c3)CCC4)CC2)cc1 (centres undefined) | 4
COC(=O)Cn1ncn2cccc2c1=O | 0
O=[N+]([O-])CC(=Nc1ccc(Cl)cc1)N/N=C\c1oc(O)c2ccccc12 | 35*
O=C(Nc1ccc(N2CCOCC2)cc1)c1cccc(S(=O)(=O)N2CCC(Cc3ccccc3)CC2)c1 | 8
CC(=O)c1cc(F)c(N2CCN(C(=O)COc3ccc(F)cc3)CC2)cc1C | -11
CCCCOc1ccc(NC(=O)CN2CCN(C(=O)OCC)CC2)cc1 | 0
O=C(Nc1ccccc1)C1CCN(c2nccs2)CC1 | 9
Cc1ccc(C(=O)c2c(C)oc3c2C(=O)C(=O)c2ccccc2-3)cc1 | 55*
COc1ccc(-c2nc3ccccc3c(C(=O)Nc3ccc(S(=O)(=O)Nc4cc(C)on4)cc3)c2C)cc1 | 13
CCOC(=O)N1CCN(C(=O)c2ccc(N3C(=O)c4ccccc4C3=O)cc2)CC1 | -7
c1ccc2c(SCc3cn4cccnc4n3)ncnc2c1 | -5
O=C(N/N=C\c1ccc(Cl)s1)c1cccs1 | 1
COc1ccc(C2CC(c3ccccc3)n3nc(NC(=O)c4cccs4)nc3N2)cc1 (centres undefined) | 59*
O=C(c1cn(-c2ccccc2)nc1-c1cccs1)N1CCN(c2ccc(F)cc2)CC1 | 13
Cc1ccc(N=Nc2c(N)[nH]n3c(=O)cc(-c4ccccc4)nc23)cc1 | 48*
COC(=O)C1=C(C)Nc2c(c(=O)n(C)c(=O)n2C)C1c1cccs1 (centres undefined) | -3
SMILES | Artemis endo inh
CCCC1CCc2c(sc(N)c2C(N)=O)C1 (centres undefined) | 7
C/C(CC(=O)NCc1ccco1)=N\NC(=O)C(c1ccccc1)c1ccccc1 | 0
O=C(O)CCC(=O)Nc1nc(-c2ccccc2)cs1 | 2
Clc1ccc(Cn2ncc3c(NCCN4CCOCC4)ncnc32)cc1 | -3
O=C(CN1CCN(c2ccc(F)cc2)CC1)c1ccc2c(c1)OCO2 | -1
O=C(CCc1nc2ccccc2[nH]1)Nc1ccc2c(c1)OCO2 | 10
COc1ccc(C(=O)CSc2nnc(-c3ccccc3)o2)cc1 | -3
